HP1b chromo inh: HP1-beta chromodomain-methylated histone interaction inhibition | P83916 | AlphaScreen HP1-beta / biotin-H3K9me3 peptide binding | Potency, µM (doses to about 114 µM), without a hit: at the highest dose activity change, negative = inhibition, actives largely listed as inhibitors | hit rate 0.56% among 390,000 | AID 540317; also: nearly all actives have a fitted effect of over 70% in size
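AlphaScreen: HP1-beta (50 nM) preformed 30 min with biotin-H3(1-18)K9me3 peptide (50 nM) in PBS pH 7.4, 0.01% Tween-20. Compound added for 30 min at RT, then streptavidin donor/nickel chelate acceptor beads (10 ug/mL) for 30 min.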
G9a block: inhibitors of human histone lysine methyltransferase G9a. Potency, µM (doses to about 102 µM), for inactives: top-dose activity, negative = inhibition, usual class: inhibitors. hit rate 8.8% among 350,000. Q96KQ7. AID 504332. G9a H3K9 monomethylation, AlphaScreen, 2 h; also: % is scaled to controls: 0 for no effect and ±100 for the full control effect; nearly all actives have a fitted effect of over 75% in size
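Methyltransferase reactions run at room temperature for 2 h (20 nM enzyme, 500 nM biotin-H3K9 peptide, 20 uM SAM) after a 15 min compound preincubation; product detected by AlphaScreen beads and anti-H3K9me1 antibody.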
BAZ2B block: inhibitors of human BAZ2B bromodomain | Potency, µM (highest dose often 114 µM), for inactives: at the highest dose activity change, negative = inhibition, hits mostly inhibitors | AlphaScreen BAZ2B-H3K14Ac peptide displacement | hit rate 4.4% among 360,000 | AID 504333; also: % is scaled to controls: 0 for no effect and ±100 for the full control effect; nearly all actives have a fitted effect of over 60% in size
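BAZ2B (50 nM) with biotin-H3(5-23)K14Ac peptide (50 nM) in PBS pH 7.4, 0.01% Tween-20, preformed 30 min, then compound 30 min at room temperature; top concentration 110uM. AlphaScreen streptavidin donor/nickel chelate acceptor beads (10 ug/mL final), 20 min dark, signal read.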
JMJD2A Tudor inh: blocks the human JMJD2A Tudor domain. O75164. AlphaScreen JMJD2A-Tudor / H3K4me3 peptide binding. Potency, µM (highest dose often 114 µM), inactives show at the top dose activity change, negative = inhibition, hits mostly inhibitors. hit rate 4.4% among 390,000; also: % is scaled to controls: 0 for no effect and ±100 for the full control effect; nearly all actives have a fitted effect of over 50% in size
Sfp PPTase inh: blocks B. subtilis Sfp PPTase activity; Q9F4F7; Biochemical Sfp PPTase activity, qHTS; Potency, µM, for inactives: largest response in the series, negative = inhibition, hits mostly inhibitors; hit rate 3.5% among 310,000; AID 1490;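 also: the enzyme is Sfp with the accession as filed and its product quenches rhodamine fluorescence; 0% = enzyme reaction without inhibitor and -100% = no enzyme wells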
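Reaction rates are the 30-min fluorescence difference (ex 525, em 598 nm) in wells containing 15 nM Sfp, 5 uM rhodamine-CoA and 12.5 uM BHQ-2-YbbR at pH 7.6 with 10 mM MgCl2.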
12-LOX inh: inhibitors of human 12S-lipoxygenase ALOX12 | P18054 | Potency, µM (highest dose often 108 µM), for the others: at the top dose activity change, negative = inhibition, most hits filed as inhibitors | purified 12hLO, xylenol orange hydroperoxide absorbance | hit rate 1.1% among 580,000; also: % is scaled to controls: 0 for no effect and ±100 for the full control effect
Target sequence (P18054 whole entry, looked up): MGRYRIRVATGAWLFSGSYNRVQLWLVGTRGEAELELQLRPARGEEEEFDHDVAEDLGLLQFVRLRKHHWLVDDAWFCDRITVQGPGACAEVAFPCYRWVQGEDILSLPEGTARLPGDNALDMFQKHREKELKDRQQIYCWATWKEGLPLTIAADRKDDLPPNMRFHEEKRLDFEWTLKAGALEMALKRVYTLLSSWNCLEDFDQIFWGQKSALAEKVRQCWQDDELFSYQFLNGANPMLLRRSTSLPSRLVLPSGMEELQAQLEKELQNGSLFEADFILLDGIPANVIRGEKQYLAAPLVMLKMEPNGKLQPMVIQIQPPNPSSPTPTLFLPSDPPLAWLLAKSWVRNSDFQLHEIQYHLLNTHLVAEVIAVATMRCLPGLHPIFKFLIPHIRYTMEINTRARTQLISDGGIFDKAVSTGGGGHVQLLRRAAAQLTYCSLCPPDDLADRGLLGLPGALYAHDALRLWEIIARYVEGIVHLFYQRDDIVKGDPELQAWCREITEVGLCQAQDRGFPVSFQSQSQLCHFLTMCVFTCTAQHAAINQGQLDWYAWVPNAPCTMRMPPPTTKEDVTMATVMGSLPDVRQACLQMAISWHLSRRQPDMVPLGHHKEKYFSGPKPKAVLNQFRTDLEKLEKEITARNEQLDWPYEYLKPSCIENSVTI
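Purified human 12hLO (150 nM final) in 25 mM Hepes, 0.01% Triton X-100, pH 7.0 was preincubated 15 min at room temperature with compound. Then 40 uM arachidonic acid was added, 30 min. Hydroperoxide was read by Fe-XO absorbance ratio 573/405 nm.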
Active calls of the source: *; ? = inconclusive; . = not tested or not shown; [ ] = remark or other dose. Compounds with a hit are over-represented: about 8.7% of the library has one in this group of screens. Calls follow the shape of the dose curve; as a rule, active = well fitted curve in the direction sought with a large enough effect; inconclusive = small, poorly fitted or top-dose-only effect, or another doubt; inactive = no such curve, though single readings can be large; an effect the other way counts as inactive or inconclusive. Potency is read from the fitted curve at half-maximal effect.

SMILES | HP1b chromo inh | G9a block | BAZ2B block | JMJD2A Tudor inh | Sfp PPTase inh | 12-LOX inh
COc1ccc(C(=O)Nc2ccc(C(=O)Nc3cccnc3)cc2)cc1 | ? | 50.1µM* | -25.8% | -34.0% | 5.7% | 5.0%
Cn1c(N/N=C/c2cc3ccccc3nc2Cl)nc2ccccc21 | 29.5% | 11.9%[59 µM] | -3.1% | 7.1% | 79.4µM* | -8.3%
CCCN1CCC(NC(=O)CCc2c[nH]c3ccccc23)CC1 | . | . | . | . | . | -22.8%
Cc1cccc(C(=O)NC(=S)Nc2ccc(S(=O)(=O)N3CCN(C)CC3)cc2)c1 | ? | ? | ? | ? | -22.7% | ?
COc1ccc2[nH]c(=O)c(CN(C(=O)c3ccccn3)C3CCCCC3)cc2c1 | -13.5% | 28.2µM* | 16.5% | 6.8% | -19.7% | ?
COc1ccc(NC(=O)c2ccc(C#N)cc2)cc1NS(=O)(=O)c1ccc(F)cc1 | 42.9% | 8.91µM* | -1.4% | 6.4%[57.1 µM] | -12.9% | 8.8%
CCC[n+]1cn(/C(C(=S)Nc2cccc(Cl)c2C)=C(/[O-])c2ccc(OC)c(OC)c2)c2ccccc21 | -18.6% | 39.8µM* | ? | ? | 2.8% | -19.6%
NC(=O)c1ccc(NC(=O)Cn2ccc3cc(Cl)ccc32)cc1 | . | . | . | . | . | -15.8%
Cc1ccc(NC(=O)CSc2nnc(-c3ccco3)o2)c(C)c1 | 21.6% | 2.4% | -17.5% | -3.5% | 5.5% | 2.0%
CNC(=S)N(CCc1c(C)[nH]c2ccccc12)Cc1ccco1 | ? | 50.1µM* | ? | ? | 12.7% | 109.0%
CC(C)c1ccc2cc(C(=O)NCC3CCS(=O)(=O)C3)[nH]c2c1 (stereo unspecified) | . | . | . | . | . | 67.8%
Cc1ccc(CN(C(=O)Cc2coc3ccc(C(C)C)cc23)C2CCS(=O)(=O)C2)cc1 (stereo unspecified) | . | . | . | . | . | -18.7%
C=CCNC(=O)N[C@H]1[C@H](O)[C@@H](N2CCN(C(C)=O)CC2)[C@@H]2OC[C@H]1O2 | . | . | . | . | . | 10.4%[176 µM]
Cc1noc(C)c1CC(=O)N1CCCCCCNC(=O)CC1 | . | . | . | . | . | 23.8%
O=C(c1cccc(F)c1)N1CCCC(c2noc(COc3ccccc3F)n2)C1 (stereo unspecified) | . | . | . | . | . | -5.6%
COc1ccc2cc(C(=O)NC3CCN(C(=O)N4CC5CC(C4)[C@H]4CCCC(=O)N4C5)CC3)[nH]c2c1 (stereo partly specified) | . | . | . | . | . | 8.4%
Cc1nnsc1C(=O)Oc1ccc(C#N)cc1 | 17.2% | 15.8µM* | ? | 89.1µM* | . | -26.2%
COc1ccc(/C=N/N=C2/CC(C)(C)Cc3n[nH]c(=O)cc32)cc1 | 40.9% | 35.5µM* | -30.2% | -4.2% | ? | -7.9%
CCCCCCNc1nc(-c2ccc(OC)cc2)c(CCC(=O)O)s1 | -2.4% | 44.7µM* | ? | -16.4% | -11.5% | -22.9%
Cc1cc(=O)n2c3c(sc2n1)C(=O)N(Cc1ccccc1)C3=O | . | 6.31µM* | -1.6% | . | 12.6µM* | .
Cn1cccc1-c1nc2ccc(NC(=O)c3cccs3)cc2[nH]1 | 50.1µM* | ? | 35.5µM* | 56.2µM* | -4.3% | -24.4%
NNc1nc2ccccc2nc1C(F)(F)F | -7.6% | 8.91µM* | -14.8% | 7.5%[11.4 µM] | -23.7% | ?
COC(=O)Nc1ccc(S(=O)(=O)N2CCC(C(=O)N3CCC(C)CC3)CC2)cc1 | -3.5% | 10.6% | -7.6% | 11.2µM* | 1.2% | 2.1%
CC(=O)c1cc(-c2ccccc2)n(CC(=O)NC(C)(C)C)c1C | 9.5% | -32.2% | 50.1µM* | -19.3% | 3.4% | -10.6%
O=C(/C=C/c1ccc(Br)cc1)Nc1ccc(S(=O)(=O)Nc2ncccn2)cc1 | 32.8% | . | 89.1µM* | -14.0% | 10.0% | -5.5%
COc1ccc(CNS(=O)(=O)CCNC(=O)c2cccc(OC)c2)cc1 | 20.9% | 50.1µM* | 5.2% | -13.6% | . | -7.5%
COc1ccc(C(=O)N2CCCC(Nc3ccc(F)c(F)c3)C2)c(OC)n1 (stereo unspecified) | 6.0% | 4.8% | -19.0% | -24.3% | 14.8% | 3.8%
COc1ccc(/C=C2\SC(=S)N(CCC(=O)NC3C=CS(=O)(=O)C3)C2=O)cc1 (stereo unspecified) | 24.4% | -10.6% | -20.3%[57.1 µM] | -23.0% | 5.5% | 3.8%
Cc1ccc(SCC(=O)Nc2oc(C)c3c(C)n[nH]c(=O)c23)cc1C | 40.2% | 0.9%[12.7 µM] | 1.4% | -20.0% | . | ?
CC(=O)c1c(C)nc(-c2ccc(OCC(=O)Nc3ccc(F)cc3)cc2)n1O | 22.9% | 17.8µM* | -26.0% | -13.0% | 12.7% | -11.6%

Compound activity: PubChem BioAssay, National Center for Advancing Translational Sciences (NCATS)
